# CYP2C9 act: activators of human CYP2C9; hit rate 1.4% among 96,000; P11712; activation factor at 5 µM; recombinant CYP2C9, luciferin-H conversion, luminescence; active compounds read high; factor 1 = untreated enzyme, 0 = blocked;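 active = activation factor of 2 or more for CYP2C9 at a 5 µM dose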;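 also: 0 = sulfaphenazole-blocked wells and 1 = vehicle-only wells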
# CYP2C19 inhib: inhibitors of human CYP2C19 | inhibition, % at 5 µM | hit rate 21% among 96,000 | CYP2C19 Supersomes, luciferin-H EGE luminescence, 30 min;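 active = CYP2C19 inhibition above a set limit at 5 µM in the primary screen, cut at about 50% in these data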;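 also: plate controls were negative control wells for no effect and 2.5 mM tranylcypromine positive control for full effect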
# Target sequence (P33261 whole entry, looked up): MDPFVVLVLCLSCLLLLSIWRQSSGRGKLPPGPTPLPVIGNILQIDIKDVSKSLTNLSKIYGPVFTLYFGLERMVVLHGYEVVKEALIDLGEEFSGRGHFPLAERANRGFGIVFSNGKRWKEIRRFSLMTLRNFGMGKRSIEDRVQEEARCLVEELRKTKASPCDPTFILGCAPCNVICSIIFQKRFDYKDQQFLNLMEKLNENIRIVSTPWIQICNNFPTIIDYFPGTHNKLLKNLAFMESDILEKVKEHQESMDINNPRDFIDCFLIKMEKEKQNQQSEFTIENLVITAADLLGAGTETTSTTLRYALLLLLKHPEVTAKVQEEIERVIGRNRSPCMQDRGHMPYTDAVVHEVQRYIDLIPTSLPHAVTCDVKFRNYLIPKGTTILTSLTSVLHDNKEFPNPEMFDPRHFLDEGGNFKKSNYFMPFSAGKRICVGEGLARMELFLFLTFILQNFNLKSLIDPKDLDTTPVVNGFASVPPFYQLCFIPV
# Cav32 inh: inhibitors of human Cav3.2 T-type calcium channel | B-score at 10 µM | O95180 | hit rate 4% among 100,000 | Cav3.2-expressing cells, Fluo-4 calcium fluorescence FDSS; active compounds read low;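 active = single-dose well whose peak fluorescence ratio is a statistical outlier from its plate by either plate-standardised score or position-corrected B-score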
# CYP2C19 activ: activators of human cytochrome P450 2C19 | P33261 | recombinant CYP2C19, luciferin-H EGE luminescence; active compounds read high; 0 = fully inhibited enzyme, 1 = untreated enzyme | activation factor at 5 µM | 96,000 tested, under 10 active;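 active = activation factor of at least 2 at 5 µM in the primary screen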;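 also: 0 = wells with 2.5 mM tranylcypromine and 1 = vehicle-only wells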
# CYP2C9 inhib: blocks human cytochrome P450 2C9; CYP2C9 Supersomes, luciferin-H conversion, luminescence; hit rate 20% among 96,000; inhibition, % at 5 µM; AID 777; P11712;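 active = blocking of liver enzyme CYP2C9 beyond about 50% at 5 µM, limit read from the data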
# Active calls of the source: *; . = no result shown. An excerpt weighted towards active compounds, which were near 27% of everything screened.
SMILES,CYP2C9 act,CYP2C19 inhib,Cav32 inh,CYP2C19 activ,CYP2C9 inhib
O=C(Nc1cnn(Cc2c(Cl)cccc2Cl)c1)C(c1ccccc1)c1ccccc1,0.1,15,.,0.8,87*
COc1ccc2c(c1)c(=O)oc1cc(OCC(=O)NC3CCCCC3)ccc12,0.7,89*,0.17,0.1,32
COc1ccc(C)cc1S(=O)(=O)Nc1cccnc1,1,20,0.5,0.8,4
O=C(O)C1CCN(C(=O)COc2ccc3c4c(c(=O)oc3c2)CCC4)CC1,1.1,8,0.78,0.9,-5
CCCn1c(SCC#N)nc2c(c1=O)C1(CCCC1)Cc1ccccc1-2,0.7,9,-4.2*,0.9,34
O=C(NCc1ccc(C(F)(F)F)cc1)C12CN(Cc3ccccc3)CC1C(c1cccc([N+](=O)[O-])c1)=NO2 (configuration not stated),0.5,47,-3.2*,0.5,45
COc1ccc(-c2noc3c2-c2nc(-c4ccc(C)cc4)sc2CC3)cc1,.,.,0.95,.,.
COc1cc(C)c(S(=O)(=O)N2CCN(C)CC2)cc1C,1.1,62*,1.1,0.4,-14
CCCCn1c(SCc2nc(N)nc(Nc3ccccc3C)n2)nc2ccccc2c1=O,0,87*,-1.9,0.1,99*
CCC1CCCCN1C(=O)COc1cc(=O)n(C)c2ccccc12 (configuration not stated),0.9,59*,0.044,0.4,8
C=CCn1c(SCC(=O)c2[nH]c(C)c(C(C)=O)c2C)nnc1-c1ccncc1,0.8,86*,-1.1,0.1,24
CCOC(=O)C(C(=O)Nc1cccc(C)n1)C1CCCCC1 (configuration not stated),0.2,80*,-0.74,0.2,82*
Nc1ccc(-c2ccc(N)cc2C(F)(F)F)c(C(F)(F)F)c1,0.4,79*,.,0.2,60*
CCOc1ccc2nc(NC(=O)C(NS(=O)(=O)c3cccs3)C(C)C)sc2c1 (configuration not stated),1,0,-0.66,1,3
CCN(CC)S(=O)(=O)c1ccc(-c2nnc(SC)o2)cc1,1,10,0.5,0.9,0
CCC(C)NC(=O)CS(=O)Cc1nc(-c2ccccc2C)oc1C (configuration not stated),0.9,8,.,0.9,8
O=C(Nc1ccc(N2CCOCC2)cc1)c1cccc(S(=O)(=O)N2CCCC2)c1,1,-6,-0.11,1.1,2
Cc1nn(-c2cccc(Cl)c2)c2c1C(c1ccncc1)C(C#N)=C(N)O2 (configuration not stated),0.4,50*,-0.1,0.5,62*
Cc1cccc(N(CC(=O)NCc2ccc3c(c2)OCO3)C(=O)CCC(=O)Nc2ccccn2)c1,0.7,61*,.,0.4,28
CN(C(=O)C1CCCO1)c1nnc(-c2ccccn2)s1 (configuration not stated),1.1,-6,0.16,1.1,-8
CC(C)CC(OC(=O)c1cccs1)C(=O)NCc1ccco1 (configuration not stated),0.6,44,-0.59,0.6,40
CCN(CC)S(=O)(=O)c1cccc(-c2nnc(SCC#N)n2Cc2ccccc2)c1,0.8,23,1.8,0.8,18
Cc1ccc(-c2nnc(C)c(N3CCOCC3)n2)cc1,1,12,0.69,0.9,1
CCCOC(=O)c1ccc(OCC(O)CN2C(=O)NC(C)(C)C2=O)cc1 (configuration not stated),1,13,0.59,0.9,1
O=S(=O)(c1ccccc1Cl)N1CCCC(c2nc(-c3cccnc3)no2)C1 (configuration not stated),0.2,95*,-0.014,0.1,79*
SMILES,CYP2C9 act,CYP2C19 inhib,Cav32 inh,CYP2C19 activ,CYP2C9 inhib
OCCCc1nc2n(n1)C(c1cccs1)C=C(c1ccc(Br)cc1)N2 (configuration not stated),0.9,-8,-7.9*,1.1,11
CC1(C)CC(=O)C=C(c2cccc3c2oc2ccccc23)C1,.,.,1.5,.,.
CC(C)CN(C(=O)c1ccc(=O)n(C)n1)c1nc2ccccc2s1,0.2,90*,-1.5,0.1,84*
Cc1cc(C)cc(NC(=O)C/C(N)=N/O)c1,1,-3,-3.1,1,1
C[C@H]1COc2c(N3CCN(C)CC3)c(F)cc3c(=O)c(C(=O)O)cn1c23,.,.,0.19,.,.
COc1ccc(Cl)c(N2CCN(CCCNC(=O)Nc3ccc(C)cc3)CC2)c1,1.3,49,.,0.5,-28
Cc1ccc(C(=O)N2CCN(c3ccc(NC(=O)c4cccnc4)cc3)CC2)cc1,0.3,35,0.59,0.7,74*
O=C(N/N=C/c1cccs1)c1cc(-c2ccc3ccccc3c2)n[nH]1,0.7,5,-0.03,0.9,30
COc1ccc(N2CCN(/C(=N\S(=O)(=O)c3ccccc3)Nc3nc(C)cc(C)n3)CC2)cc1,0.3,11,0.9,0.9,67*
CCOc1ccc(OCC)c(NC(=O)c2[nH]c(C)c(C(C)=O)c2C)c1,0.7,38,1.2,0.6,30
O=C(Nc1cccc(F)c1)c1ccc2c(c1)OCO2,0.5,94*,0.3,0.1,50*
COc1cc(NC(=O)Cn2nc(C(F)(F)F)c3c2CCCC3)cc(OC)c1OC,0.9,16,-3.6,0.8,12
c1ccc(-c2cn3nc(-c4ccccc4)c(-c4ccccc4)nc3n2)cc1,0.9,2,-5.3*,1,7
CCOc1cccc(-c2nnc3sc(-c4cc(OC)c(OC)c(OC)c4)nn23)c1,0.4,36,.,0.6,63*
CC(=O)NCc1nc2ccccc2n1Cc1ccccc1C,1.1,16,0.61,0.8,-8
CC1CCN(S(=O)(=O)N2CCC(C(=O)NCc3cccs3)CC2)CC1,0.9,2,-1.3,1,13
Cc1ccc(Cn2nnc3c(=O)[nH]c(C4CCN(S(=O)(=O)c5ccc(C)cc5)CC4)nc32)cc1,0,78*,-1.1,0.2,98*
c1ccc(C2CC(c3cccs3)n3nnnc3N2)cc1 (configuration not stated),0.3,83*,0.42,0.2,74*
O=C(NCc1ccco1)c1ccc(=O)oc1,1.1,-3,0.47,1,-13
Cc1ccc2cc(C(c3nnnn3Cc3ccccc3)N3CCN(c4ccccc4)CC3)c(=O)[nH]c2c1 (configuration not stated),0.7,23,.,0.8,30
COc1ccc(Cn2nnnc2C(c2cccs2)N2CCCCCC2)cc1 (configuration not stated),0.1,100*,-4.1*,0,92*
COc1ccc(CN(C(=S)Nc2ccccc2)C2CC(=O)N(c3ccc(F)cc3)C2=O)cc1 (configuration not stated),0.6,9,-0.32,0.9,36
Cc1nnc(C)c2c(C)n(-c3ccc(Br)cc3)c(C)c12,1.2,8,0.04,0.9,-15
COc1cccc(C2=NOC(C(=O)Nc3ccccc3SC)C2)c1 (configuration not stated),2.5*,63*,-0.39,0.4,-147
Cc1csc(=N)n1-c1ccc(Cl)cc1,0.8,30,-1.4,0.7,22
O=C(c1ccccc1C(=O)N1CCN(c2ccc(F)cc2)CC1)N1CCN(c2ccc(F)cc2)CC1,0.1,54*,-4.1*,0.5,88*
Cc1c(C(=O)NCC2CCCO2)oc2ccc(S(=O)(=O)N3CC(C)CC(C)C3)cc12 (configuration not stated),0.4,34,-4*,0.7,59*
COc1ccc(N2CCN(C(=O)CCCSc3nc4ccccc4[nH]3)CC2)cc1,1.2,41,-0.36,0.6,-22
Cc1ccccc1Cn1nc(C)c(NC(=O)c2noc3c2CC(C(C)(C)C)CC3)c1C (configuration not stated),0.5,28,-4.7*,0.7,48
